Reference: ChEMBL document CHEMBL4513135, “CO-ADD screening of IQOG CSIS (Spain) compounds”
Several values for one entry are separate records, joined by “and”; a condition that tells them apart may be missing. Equal values may be shown once. Measured potencies and affinities stand elsewhere.

Experiments:
Klebsiella pneumoniae = conditions: Concentration 32 ug.mL-1, ASSAY_TEST Inhibition of Bacterial Growth, detection method Absorption (OD600), MEDIA CAMHB, plate type 384well, NBS, CORNING #3640, time 18 hr
Candida albicans = conditions: 32 ug/mL
Cryptococcus neoformans = conditions: Concentration 32 ug.mL-1, ASSAY_TEST Inhibition of Fungal Growth, detection method Resazurin, Absorption (OD600-OD570), plate type 384well, NBS, CORNING #3640

| Compound | Inhibition (Klebsiella pneumoniae) [%] | Inhibition (Candida albicans) | Inhibition (Cryptococcus neoformans) [%] | Inhibition (Klebsiella pneumoniae; 32 ug/mL) | Inhibition (Cryptococcus neoformans; 32 ug/mL) |
| --- | --- | --- | --- | --- | --- |
| O=C(NCc1ccccc1)c1cc2ccccc2[nH]1 | 1.5 | -0.44% | -6.86 |  |  |
| COc1ccccc1C1c2ccc3ccccc3c2Oc2nc3c(c(N)c21)CCCC3 (stereo not given) | 8.8 | 0.31% | -4.38 |  |  |
| CN(C)c1nc(N)c(C#N)c(-c2ccccc2)c1C#N | -2.21 | 0.74% | -0.79 |  |  |
| O=C(N/N=C/Cc1ccccc1)c1cc2ccccc2n1Cc1ccccc1 | 4.61 | 1.98% | -1.83 |  |  |
| CCOC(=O)c1cc2cc(OCc3ccccc3)ccc2[nH]1 | 6.66 | 1.86% | -3.27 |  |  |
| Cn1c(CNNC(=O)Cc2cccc3ccccc23)cc2ccccc21 | 2.56 | -0.25% | -2.04 |  |  |
| O=Cc1cc2ccccc2nc1Cl | -2.74 | 7.94% | -7.31 |  |  |
| O=C(O)c1c[nH]c2ccccc12 | -9.13 | 6.48% | -9.05 |  |  |
| COc1ccccc1-c1c(C#N)c(=O)oc2c1ccc1ccccc12 | 11.02 | 9.28% | -7.79 |  |  |
| CCOc1nc2nc(CCc3ccccc3)ccc2c(-c2ccccc2)c1C#N | 1.47 | 7.93% | -42.89 |  |  |
| ClCCC1CCN(Cc2ccccc2)CC1 | 14.5 | 6.52% | -7.64 |  |  |
| Cn1cc(C=O)c2ccccc21 | 2.25 | 1.53% | -4.31 |  |  |
| CC#CCN.Cl | 8.69 | 3.96% | -2.53 |  |  |
| C#CCN(C)Cc1cc2cc(OCCC3CCN(Cc4ccccc4)CC3)ccc2n1C.Cl | 16.32 | 3.09% | -83.46 |  |  |
| COc1cc(C2c3c(nc4c(c3N)CCC4)Oc3ccc4ccccc4c32)ccc1O (stereo not given) | 23.66 | -1.69% | -4.01 |  |  |
| CN(C)c1nc2nc3c(c(N)c2c(-c2ccccc2)c1C#N)CCCC3 | 5.15 | 1.47% | -62.72 |  |  |
| COc1ccc(C2c3ccc4ccccc4c3OC(=NBr)C2(Br)C#N)cc1OC (stereo not given) | 8.89 | 5.08% | -80.16 |  |  |
| O=C(Cc1c[nH]c2ccccc12)NNCCc1ccccc1 | 0.81 | 1.99% | -0.59 |  |  |

| Compound | Inhibition (Klebsiella pneumoniae) [%] | Inhibition (Candida albicans) | Inhibition (Cryptococcus neoformans) [%] | Inhibition (Klebsiella pneumoniae; 32 ug/mL) | Inhibition (Cryptococcus neoformans; 32 ug/mL) |
| --- | --- | --- | --- | --- | --- |
| N#CC1(Br)C(=N)Oc2ccc3ccccc3c2C1c1ccccc1 (stereo not given) |  | 5.08% and 2.03% |  | 8.56% and 13.61% | -52.48% and -41.25% |
| CCOC(=O)C1=C(C)Oc2nc3c(c(N)c2C1c1nccn1C)CCC3 (stereo not given) | 4.43 | -1.64% | -84.25 |  |  |
| N#Cc1cc(C#N)c(Cl)nc1Cl | 2.35 | 33.1% | 24.8 |  |  |
| N#Cc1c(-c2ccccc2)c2c(ccc3ccccc32)oc1=O | 13.16 | 0.36% | -9.44 |  |  |
| CNC(=O)c1cc2cc(OCc3ccccc3)ccc2n1C | 4.29 | 3.06% | -45.34 |  |  |
| Cc1nn(-c2ccccc2)c2ncnc(NCc3ccccc3)c12 | 6.27 | -0.21% | -3.05 |  |  |
| Cc1ccc(C2c3c(nc4c(c3N)CCCC4)Oc3ccc4ccccc4c32)cc1 (stereo not given) | 2.87 | 1.23% | 2.32 |  |  |
| C#CCN1CCc2nc3nc(N(C)C)c(C#N)cc3c(N)c2C1 | 15.18 | 3.18% | -99.98 |  |  |
| C#CCN(C)Cc1cc2cc(OCCCC3CCN(Cc4ccc(C#N)cc4)CC3)ccc2n1C | 2.67 | 4.18% | -50.05 |  |  |
| COc1ccc2c(c1)cc(/C=C/[N+](=O)[O-])n2C | 9.01 | 2.82% | 4.17 |  |  |
| C#CCN(C)c1ncc(C#N)c(N)n1 | 9.44 | 5.2% | -42.08 |  |  |
| N#CC1=C(N)Oc2c(ccc3ccccc23)C1c1ccc(O)cc1 (stereo not given) | 6.16 | 0.86% | -59.36 |  |  |
| N#CC1=C(Cl)Oc2ccc3ccccc3c2C1c1ccccc1 (stereo not given) | 13.06 | 2.47% | -4.84 |  |  |
| Cc1ccc2nc(Cl)c(/C=N/OCc3ccccc3)cc2c1 | 9.15 | 2.45% | -9.27 |  |  |
| COc1ccc(-c2cc(-c3cc4ccc(OC)cc4nc3Cl)cc(=O)[nH]2)cc1 | 4.32 | -0.61% | -66.65 |  |  |
| Cl.ClCCCN1CCCC1 | 2.47 | 8.26% | -0.84 |  |  |
| N#Cc1c(Cl)nc(N2CCCCC2)c(C#N)c1-c1ccccc1 | -24.06 | 3.22% | -3.56 |  |  |
